The results in this text go back to PubChem BioAssay (Tox21).

Records with an inconclusive call do not appear. Where a call stands in place of a potency, no number is given. The source made the active and inactive calls. The call rests on the fitted dose curve; in most records, active means well fitted activation curve with a large enough effect in the signal ratio in the repeat runs, with a control signal flat (not every such curve was filed as active); inconclusive means weak or mixed curves; inactive means flat fitted curve, though single readings scatter; the % refers to the signal ratio.

The assay is described as follows: qHTS assay for small molecule activators of the heat shock response signaling pathway (AID 743210). The settings on record: HeLa HSE-bla reporter, beta-lactamase ratio, 5 h; series mostly up to 62.6 µM. The source says:
U.S. Tox21 Program National Center for Advancing Translational Sciences [NCATS] NIH Chemical Genomics Center [NCGC] U.S. Environmental Protection Agency [EPA] National Institutes of Environmental Health Sciences [NIEHS] National Toxicology Program [NTP] U.S. Food and Drug Administration [FDA] Tox21 Assay Overview: Various chemicals, environmental and physiological stress conditions may lead to the activation of heat shock response/ unfolded protein response (HSR/UPR). There are three heat shock transcription factors (HSFs) (HSF-1, -2, and -4) mediating transcriptional regulation of the human HSR. To identify the compounds that activate HSR signaling, HSE-bla HeLa cell line (Invitrogen, Carlsbad, CA, USA) containing a beta-lactamase reporter gene under the control of the heat shock response elements was used to screen the Tox21 10K compound library.
Tox21 Assay Protocol Summary: The CellSensor HSE-bla HeLa cells (Invitrogen, Carlsbad, CA, USA) were dispensed at 1500 cells/6uL/well into 1536-well black wall/clear bottom plates using a Multidrop combi (Thermo Fisher Scientific, Waltham, MA) dispenser. After the assay plates were incubated at 37 C and 5% CO2 overnight, 23 nL of compounds dissolved in DMSO, positive controls or DMSO only was transferred to the assay plate by a Pintool station (Kalypsys, San Diego, CA). The plates were incubated at 37 C for 5 h. After 1 uL of LiveBLAzerTM B/G FRET substrate was added using a Flying Reagent Dispenser (Beckman Coulter, Indianapolis, IN, USA), the plates were incubated at room temperature for 2.5 h, and fluorescence intensity was measured by an Envision plate reader (PerkinElmer, Shelton, CT).
Background: qHTS replaces the single test concentration by a dilution series.
Turning to `CON(C)C(=O)Nc1ccc(Cl)cc1`, the Potency result is “inactive”.

As for `C=CC(=O)OCC`, the Potency entry was “inactive”.

In the case of `c1ccc2c(c1)sc1ccccc12`, the Potency result was “inactive”.

Take `OCC1CO1` (stereo not given): the Potency result was “inactive”.

As to `C[N+](C)(C)CC1CO1` (stereo not given), the Potency entry is “inactive”.

`N#CC1(N=NC2(C#N)CCCCC2)CCCCC1`: the Potency entry is “inactive”.

In the case of `OCCSSCCO`, the Potency entry is “inactive”.

As for `C[Si](Cn1cncn1)(c1ccc(F)cc1)c1ccc(F)cc1`, the Potency entry is “inactive”.

On to `CCOP(=S)(OCC)Oc1ccc(S(C)=O)cc1` (stereo not given), for which the Potency result is “inactive”.

For `CCOP(=O)(O)C(N)=O`, the Potency entry is “inactive”.

On to `CCC1CCC(=O)O1` (stereo not given), for which the Potency result is “inactive”.

Consider `CC(C)(C)NCC(O)c1ccccc1Cl` (stereo not given), for which the Potency entry was “inactive”.

In the case of `C1CS1`, the Potency entry is “inactive”.

Turning to `COc1ccc2c(c1OC)C(=O)O[C@H]2[C@@H]1c2cc3c(cc2CCN1C)OCO3`, the Potency result is “inactive”.

Turning to `CCCN(CCC)C(=O)Cc1c(-c2ccc(Cl)cc2)nc2ccc(Cl)cn12`, the Potency entry is “inactive”.

On to `O=C(Cc1ccccc1)OCCc1ccccc1`, for which the Potency result is “inactive”.

For `O=CC=O`, the Potency entry was “inactive”.

Take `O=C(NCNC(=O)NC1C(=O)NC(=O)N1CO)NC1C(=O)NC(=O)N1CO` (stereo not given): the Potency result was “inactive”.

In the case of `O=C1CC[C@@]2(O)[C@H]3Cc4ccc(O)c5c4[C@@]2(CCN3CC2CC2)[C@H]1O5`, the Potency entry was “inactive”.

In the case of `CC(Oc1cc(Cl)c(Cl)cc1Cl)C(=O)O` (stereo not given), the Potency entry was “inactive”.

For the molecule `CC(C)(C)NCC(O)c1cc(Cl)c(N)c(C(F)(F)F)c1` (stereo not given), the Potency result was “inactive”.

As for `C[C@@H]1C[C@@H]([C@H](O)CC2CC(=O)NC(=O)C2)C(=O)[C@@H](C)C1`, the Potency result was “inactive”.

With `Cc1cnc(C2=NC(C)(C(C)C)C(=O)N2)c(C(=O)O)c1` (stereo not given), the Potency entry is “inactive”.

On to `CCCCCCCCP(=O)(O)O`, for which the Potency entry is “inactive”.

For `CC1(C)CC(=O)CC(C)(C)N1[O]`, the Potency entry was “inactive”.

On to `CC(=O)OC(c1ccccc1)C(Cl)(Cl)Cl` (stereo not given), for which the Potency entry is “inactive”.

As to `FC(F)OC(F)(F)C(F)Cl` (stereo not given), the Potency result is “inactive”.

Take `Cc1ccccc1`: the Potency entry is “inactive”.

Take `C=C(C)C(=O)OCCCCOC(=O)C(=C)C`: the Potency entry is “inactive”.

Turning to `C[C@H]1O[C@H](OC2[C@@H](O)[C@@H](O)C(O)[C@H](O)[C@H]2O)[C@@H](N)C[C@@H]1N=C(N)C(=O)O` (stereo not given in full), the Potency entry is “inactive”.

Turning to `O=S(=O)(Cl)Cl`, the Potency result was “inactive”.

Take `CC[N+]1(CCOC(=O)C(O)(c2ccccc2)c2ccccc2)CCCCC1`: the Potency entry was “inactive”.

As to `CCC1(CC)C(=O)NC(=O)NC1=O`, the Potency result was “inactive”.

As for `CCC(C)Cl` (stereo not given), the Potency entry was “inactive”.

With `O=C([O-])c1ccccn1.O=C([O-])c1ccccn1.O=C([O-])c1ccccn1.[Cr+3]`, the Potency entry was “inactive”.

As for `CN(C1CCCCC1)C1CCCCC1`, the Potency entry is “inactive”.

Consider `Cc1ccc(N)c(C)c1`, for which the Potency result was “inactive”.

As to `COCc1cnc(C2=NC(C)(C(C)C)C(=O)N2)c(C(=O)O)c1` (stereo not given), the Potency entry was “inactive”.

`C1CCNCC1`: the Potency result is “inactive”.

For `C[C@H](N)[C@H](O)c1ccc(O)c(O)c1`, the Potency result is “inactive”.
